VDR inh: blocks the human vitamin D receptor | P11473 | VDR-SRC2-3 peptide fluorescence polarization, 2 h | Potency, µM, actives largely listed as inhibitors | 400,000 compounds, 0.93% hits | AID 504847
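Fluorescence polarization assay of small-molecule disruption of VDR binding to coregulator peptide SRC2-3. Compounds and controls pin-transferred, then read after 2 h incubation at ambient room temperature.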
TrxR1 substrate: rat thioredoxin reductase 1 substrate activity | O89049 | purified TrxR1 substrate turnover, NADPH consumption readout | Potency, µM (titrated, usually from 114 µM) | 390,000 compounds, 0.01% hits; further: nearly all actives have a fitted effect of over 50% in size
Target sequence (O89049 whole entry, looked up): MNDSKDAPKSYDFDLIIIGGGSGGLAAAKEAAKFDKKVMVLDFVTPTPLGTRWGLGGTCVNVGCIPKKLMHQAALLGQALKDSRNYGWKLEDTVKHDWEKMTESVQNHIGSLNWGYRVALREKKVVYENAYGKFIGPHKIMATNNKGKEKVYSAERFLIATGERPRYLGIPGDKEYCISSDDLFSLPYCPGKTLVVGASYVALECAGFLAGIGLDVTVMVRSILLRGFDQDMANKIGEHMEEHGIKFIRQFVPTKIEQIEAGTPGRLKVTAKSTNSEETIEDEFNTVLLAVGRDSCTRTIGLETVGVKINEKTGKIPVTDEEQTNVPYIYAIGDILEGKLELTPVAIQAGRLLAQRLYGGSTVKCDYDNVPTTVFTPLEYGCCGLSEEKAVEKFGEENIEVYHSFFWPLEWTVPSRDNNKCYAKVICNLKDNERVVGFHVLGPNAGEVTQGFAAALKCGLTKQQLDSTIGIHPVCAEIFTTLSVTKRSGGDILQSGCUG
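Rat TrxR1, dispensed at 90 nM, was prereduced with 400 uM NADPH (final) for 5 min at ~22 deg C, then incubated with compound 15 min before 400 uM selenite. A first-read NADPH fluorescence drop versus no-compound background flagged substrates.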
rTrxR1 inhibitor: blocks rat thioredoxin reductase 1; AID 588453; Potency, µM (titrated, usually from 114 µM), most hits filed as inhibitors; recombinant rTrxR1, NADPH fluorescence consumption, selenite substrate; O89049; 390,000 compounds, 1% hits; further: nearly all actives have a fitted effect of over 65% in size
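Rat TrxR1 (90 nM in the dispensed reagent) was pre-reduced with 400 uM NADPH for 5 min at room temperature, then incubated with compound for 15 min. After 400 uM selenite was added, NADPH fluorescence (Ex 340/Em 450 nm) was followed for 8 min.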
Vif-APOBEC3F blk: inhibitors of Vif-A3F interaction; HeLa A3F-eYFP + Vif (tagged APOBEC3F with the HIV-1 protein that degrades it), YFP fluorescence increase; Potency, µM (series often up to 46.1 µM); 390,000 compounds, 0.2% hits; AID 602313; further: nearly all actives have a fitted effect of over 65% in size
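HeLa cells stably expressing Vif plus C-terminally eYFP-tagged A3F were seeded, incubated overnight at 37 deg C, dosed with compound, incubated overnight again at 37 deg C. Yellow fluorescence (Ex 488/Em 500-530) reported blocked Vif-mediated A3F-eYFP degradation.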
Vif-A3G inh: blocks the Vif interaction with human APOBEC3G | Potency, µM (doses to about 46.1 µM), usual class: inhibitors | 410,000 compounds, 0.076% hits | Q9HC16 | HeLa A3G-eYFP + Vif (tagged APOBEC3G with the HIV-1 protein that degrades it), YFP fluorescence, overnight; further: nearly all actives have a fitted effect of over 60% in size
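Read-out is eYFP fluorescence (Ex 488/Em 500-530) from Vif-expressing HeLa A3G-eYFP cells; more signal means A3G escaped Vif-mediated degradation. Cells plated overnight, compound pinned in, incubated overnight at 37 deg C.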
Hits are given with their value; - = inactive; ? = inconclusive; . = no result given; ! = not active in a repeat; [ ] = another dose, or the depositor's remark. Hits are enriched below; roughly 1.8% of the tested compounds scored in any of these assays. The call rests on the fitted dose curve; in most records, active means well fitted curve in the direction sought with a large enough effect; inconclusive means small, poorly fitted or top-dose-only effect, or another doubt; inactive means no such curve, though single readings can be large; an effect the other way counts as inactive or inconclusive.

SMILES	VDR inh	TrxR1 substrate	rTrxR1 inhibitor	Vif-APOBEC3F blk	Vif-A3G inh
COC(=O)c1ccc2cc(OC)c(OC)cc2c1	.	.	.	-	-
Cc1ccc2sc(N(CCCN(C)C)C(=O)CCS(=O)(=O)c3ccccc3)nc2c1C	-	-	18µM	-	-
O=C(O)c1ccc(Cn2cc(/C=C\[N+](=O)[O-])c3ccccc32)o1	12.6µM	-	?	-	-
CN(C)c1ccc(C=Nc2cnc3ccccc3c2)cc1	.	-	-[0.0914 µM]	.	-
O=C(COC(=O)c1ccc([N+](=O)[O-])o1)Nc1ccc2c(c1)OCO2	-	-	17.8µM	-	-
CN1CCc2cccc3c2[C@H]1Cc1ccc(O)c(O)c1-3	35µM!	-	22µM	-	-
CCOC(=O)Nc1ccc2c(c1)N(C(=O)CCN1CCOCC1)c1ccccc1S2	-	-	-	-	-
CCCN(CC(=O)Nc1ccccc1C)C(=O)COC(=O)CSc1ccc([N+](=O)[O-])cc1	?	-	-	-	-
CC1=C(c2ccc(NN=C(C#N)C#N)cc2)NNC(=O)C1	20µM	.	.	.	.
CC(C)(C)n1ncc2c(=O)n(Cc3ccc(Cl)cc3C(F)(F)F)cnc21	.	-	-	.	-
O=C(NCCc1ccc(O)c(O)c1)C1COc2ccccc2O1 (centres undefined)	-	-	45µM	?	?
Cc1cccc(N2C(=O)C(Cl)=C(Nc3c(C)n(C)n(-c4ccccc4)c3=O)C2=O)c1C	?	-	22.4µM	-	-
COc1ccc(/C=C2/C(=O)ON=C2C)cc1Cl	?	-	?	-	-
CCOC(=O)CSC(=S)NC(=O)c1ccc(OC)cc1	?	-	22µM	-	-
Cc1cccc(N2CCN(C(=O)C3CCCN(S(=O)(=O)c4ccc(Br)s4)C3)CC2)c1C (centres undefined)	-	-	-	-	-
COc1ccc(C2Nc3ccc(NC(C)=O)cc3C(=O)N2Cc2cccc(Cl)c2)cc1COc1ccc(NC(C)=O)cc1 (centres undefined)	-	-	-	.	.
COc1ccc(C(=O)Nc2cc(C(=O)c3ccccc3)c(C)oc2=O)cc1	31.6µM	-	11.2µM	-	-
CC1CCC(NC(=O)C2COc3ccccc3O2)CC1 (centres undefined)	-	-	-	-	-
COc1ccc(S(=O)(=O)Nc2ccccc2-c2nc3ccccc3[nH]c2=O)cc1	-	-[0.0914 µM]	-	3.5µM	?
COc1cc(C(=O)/C=C/c2cccnc2)c([N+](=O)[O-])cc1OC	50.1µM	-	?	-	?
CCOc1ccccc1CNC(=O)c1ccc2c(c1)sc1nc(-c3cccc(OC)c3)cn12	-	-[11.4 µM]	-	-	-
CC(=O)OCCCNc1cc(SCc2ccco2)c2nonc2c1[N+](=O)[O-]	79µM	-	2.5µM	-	-
CCOc1ccc(OCC)c(NC(=O)Cn2nc(CC)n3c(cc4sccc43)c2=O)c1	-	-	-	-	-
Cc1cc(C)c(NC(=O)CCn2c(=O)c3cccn3c3ccccc32)c(C)c1	-	-	-	-	-
COc1ccc(S(=O)(=O)N2CN(Cc3ccco3)c3nc4ccccc4nc32)cc1	-	-	35µM	-	-
SMILES	VDR inh	TrxR1 substrate	rTrxR1 inhibitor	Vif-APOBEC3F blk	Vif-A3G inh
CCN(CC)C(=O)c1ccc2c(c1)N(Cc1ccc(C(F)(F)F)cc1)C(=O)c1ccccc1S2	?	-	-	-	-
O=C(CCc1ccccc1)c1c(O)cc(O)cc1O	-	-	20µM	-	-
COc1ccc(-c2nc3ccccn3c2Nc2ccccc2C)cc1	-	-	-	.	.
CCCSc1cc(NCCOC(C)=O)c([N+](=O)[O-])c2nonc12	?	-	-	-	-
CCCc1cc(=O)oc2c3c(ccc12)OCN(Cc1ccccc1OC)C3	-	-	22.4µM	-	-
Nc1ccc(C(Cc2ccnc3ccccc23)Cc2ccnc3ccccc23)cc1	.	-	-	.	-
Cc1ccc2nc(COc3ccccc3NC(=O)c3ccc(F)cc3)cc(=O)n2c1	-	-	-	-	-
CCOc1ccccc1C(=O)N1CCC(c2nc3ccccc3o2)CC1	-	-	-	-	-
Cc1ccc(C(=O)N2c3nc(-c4ccco4)nn3C3(CCCCC3)[C@@H]3CCCC[C@@H]32)cc1	-	-	?	-	-
COc1cc(/C=C/c2nc3ccccc3nc2/C=C/c2cc(OC)c(OC)c(OC)c2)cc(OC)c1OC	.	-[0.0914 µM]	-	.	-
O=C(C=Cc1ccccc1)c1cc(Br)ccc1O	?	-	-	-	-
N#Cc1ccccc1NC(=S)NC(=O)c1cccnc1	-	-	3.5µM	-	-
COc1cc(N2C(=O)C=CC2=O)c(OC)cc1Cl	28µM	-	3.2µM	-	?
O=C(Nc1ccc(Cl)cc1)C(Cl)C(=O)c1ccccc1 (centres undefined)	18µM	-	-	-	-
CC(C)=CCC1C(=O)N(c2ccccc2)N(c2ccccc2)C1=O	25.1µM	.	.	.	.
COc1cccc(OCc2cc(C3Nc4ccccc4C(=O)N3c3ccccc3)ccc2OC)c1 (centres undefined)	-	-	-	.	-
CCN(C(=O)COC(=O)/C=C/c1ccc(F)cc1)C1CCCCC1	-	-	-	-	-
C=C1C=C(C(F)F)n2ncc(C(=O)N3CCN(c4ccccn4)CC3)c2N1	.	-	-	.	-
CCCCN(C(=O)NC(=O)C1=C(N2CCOCC2)/C(=C/c2ccccc2)CC1)S(C)(=O)=O	-	-	14µM	-	-
O=C(NC(Nc1nc2ccc([N+](=O)[O-])cc2s1)(C(F)(F)F)C(F)(F)F)c1ccccc1Cl	-	-	-	-	-
Cc1c(CC(=O)NCC(=O)N[C@H](Cc2ccccc2)C(=O)O)c(=O)oc2cc(O)ccc12	-	-	79.4µM	-	-
CNC(C)C#Cc1c(-c2cc(OC)c(OC)c(OC)c2)noc1C (centres undefined)	-	-	70.8µM!	-	-
CCOc1ccccc1NC(=O)c1ccc(C(=O)Nc2ccccc2OCC)cc1	-	-	-	-	-
COc1ccc(NC(=S)NC(=NS(=O)(=O)c2ccc(Cl)cc2)c2ccccc2)cc1	-	-	-	?	?
Cc1ccc(S(=O)(=O)N(C(=O)c2ccco2)c2cc3sc(=O)oc3c3ccccc23)cc1	20µM	-	-	-	-
SMILES	VDR inh	TrxR1 substrate	rTrxR1 inhibitor	Vif-APOBEC3F blk	Vif-A3G inh
CC1=NOC(=O)/C1=C/c1ccc(O)c(Br)c1	?	-	?	?	-
COc1ccc(-c2cn(-c3ccc(C)cc3)c(S(=O)(=O)CC(=O)Nc3ccccc3)n2)cc1	-	-	-[2.29 µM]	-	-
COc1ccc(NC(=S)N/C(=N/S(=O)(=O)c2ccc(C)cc2)c2ccccc2)cc1	-	-	22.4µM	?	-
Cc1c([N+](=O)[O-])nnn1-c1cc(Cl)cc(Cl)c1	-	-	16µM	-	-
Cc1ccccc1-n1c(N)c(C(=O)Nc2ccc(F)cc2)sc1=S	-	-	-	-	-
CCOc1ccc(C(=O)OC(C)C(=O)N2CCN(Cc3ccccc3)CC2)cc1 (centres undefined)	-	-	-	-	-
CCCn1c(SCC(=O)N2CCCCC2)nnc1C(C)C	79.4µM	-	-	-	-

Screening results from PubChem BioAssay.
